Source: the supplement of paper PMC3334620
The full ranking holds about 33,000 sequences; the median of “E-score (-0.5 to 0.5)” is about -0.053, and the highest 2% start at about 0.37. What follows is part of a selection rich in the highest values, with near analogues and random picks from the rest.

The sequences below were run against Hap1 (UniProt P0CE41) (assay: PBM E-score (8-mer binding enrichment) (E-score (-0.5 to 0.5)); higher = stronger / more preferred TF binding). Settings: protein concentration: 200 nM; construct: GST-DNA-binding domain.
Method in brief: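 Using PURExpress in vitro transcription/translation, GST-tagged yeast transcription factors were made in full-length or DNA-binding-domain form. These were applied at about 100-200 nM to double-stranded universal all-10-mer Agilent arrays, and bound protein was detected with fluorescent anti-GST. Scans were normalised with masliner before the Universal PBM Analysis Suite assigned E-scores to ungapped eight-base words pooled with their reverse complements.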

UniProt P0CE41, sequence (P0CE41 whole entry, the tested form may be a part): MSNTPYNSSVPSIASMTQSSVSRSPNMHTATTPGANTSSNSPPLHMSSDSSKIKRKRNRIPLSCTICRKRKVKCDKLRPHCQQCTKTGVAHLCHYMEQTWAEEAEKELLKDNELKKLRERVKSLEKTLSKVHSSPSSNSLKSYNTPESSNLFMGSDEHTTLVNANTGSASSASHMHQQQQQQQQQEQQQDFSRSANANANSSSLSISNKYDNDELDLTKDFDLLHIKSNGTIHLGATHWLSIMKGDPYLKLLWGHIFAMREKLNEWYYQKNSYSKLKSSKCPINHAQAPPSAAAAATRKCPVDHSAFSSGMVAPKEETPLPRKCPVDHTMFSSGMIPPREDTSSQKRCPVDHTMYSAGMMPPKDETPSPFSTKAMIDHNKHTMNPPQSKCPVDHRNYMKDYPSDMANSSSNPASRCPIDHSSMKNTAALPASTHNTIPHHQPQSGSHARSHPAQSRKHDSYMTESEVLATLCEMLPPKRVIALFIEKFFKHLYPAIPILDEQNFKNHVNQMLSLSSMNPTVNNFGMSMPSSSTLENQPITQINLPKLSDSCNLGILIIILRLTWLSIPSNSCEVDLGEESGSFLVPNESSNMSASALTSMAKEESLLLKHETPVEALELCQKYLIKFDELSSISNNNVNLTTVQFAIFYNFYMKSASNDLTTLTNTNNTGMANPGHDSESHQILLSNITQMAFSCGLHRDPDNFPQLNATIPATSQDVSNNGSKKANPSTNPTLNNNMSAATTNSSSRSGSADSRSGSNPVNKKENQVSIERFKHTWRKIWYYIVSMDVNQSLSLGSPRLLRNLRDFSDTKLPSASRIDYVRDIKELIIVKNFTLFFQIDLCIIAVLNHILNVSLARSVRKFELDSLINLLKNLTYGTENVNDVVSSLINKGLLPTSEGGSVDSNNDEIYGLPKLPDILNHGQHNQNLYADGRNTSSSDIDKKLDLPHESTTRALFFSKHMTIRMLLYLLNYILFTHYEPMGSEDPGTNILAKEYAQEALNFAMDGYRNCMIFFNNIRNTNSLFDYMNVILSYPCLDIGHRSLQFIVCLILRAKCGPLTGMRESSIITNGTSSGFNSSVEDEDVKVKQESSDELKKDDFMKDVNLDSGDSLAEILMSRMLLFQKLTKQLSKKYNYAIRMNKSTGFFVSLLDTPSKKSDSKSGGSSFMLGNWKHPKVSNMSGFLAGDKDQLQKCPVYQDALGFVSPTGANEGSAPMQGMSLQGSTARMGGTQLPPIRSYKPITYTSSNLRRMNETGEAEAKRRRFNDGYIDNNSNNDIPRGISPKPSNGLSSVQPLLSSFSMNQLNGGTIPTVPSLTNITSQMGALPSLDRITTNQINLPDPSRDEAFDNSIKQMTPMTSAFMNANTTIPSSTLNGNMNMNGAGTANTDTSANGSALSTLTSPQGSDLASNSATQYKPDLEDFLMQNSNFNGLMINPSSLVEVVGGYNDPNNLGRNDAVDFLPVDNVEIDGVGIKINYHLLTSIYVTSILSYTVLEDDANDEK

Sequence	PBM E-score
CGGAGTAA	0.37
ACGCCGCA	0.18
CCATCAAA	-0.17
GTTTCGGA	0.389
ATCCGGTC	0.329
TACGGTGA	0.0448
AACCGGAA	0.337
ACGGCCGA	0.419
CCGTAGCG	0.27
ACGGACCC	0.278
ACAGGAAT	-0.135
CGGGGTGA	0.214
AGATCACG	-0.113
ATCCCAAG	-0.0728
ATCCGCAC	0.21
GCGCCGGA	0.368
CGCCGTAG	0.187
CTTCCCAA	-0.197
ATTCTCCG	0.394
GGCATCGA	-0.206
ATAGCCGC	0.232
AATCGCAC	-0.23
ACGAGCGC	-0.00987
ATATTTCG	0.235
GCCGGAAA	0.395

Sequence	PBM E-score
CGGTCATA	0.411
GGCAGGAC	0.0548
AAGCCCGT	0.232
ACCTCCGG	0.454
AACGATAT	-0.0547
GCGCCCGC	0.0873
ATTATCCC	0.0666
AATCTCCT	0.0543
CTTGCACA	-0.136
AGTTTGAG	-0.0293
AATTCCCT	-0.106
AGGAGGAA	-0.218
ACTCCGCC	0.306
CCCGACCC	0.167
CCATGGCC	-0.0324
GTATCCCA	-0.135
CAGCCGAG	0.238
CTTCCGTA	0.262
CATCCCCG	0.356
CAAAGCAC	-0.138
ACTCCTAT	-0.141
ATGGTGTG	-0.303
CTGAGTTC	-0.0173
CACTCCGG	0.302
GGTCCGGA	0.44

Sequence	PBM E-score
AACTCCCT	-0.0179
GGTCGGAC	0.342
ACCGTGAA	0.126
CGGGGCCC	0.258
CACCCCAC	-0.026
CTACTAGC	0.0698
CTTGGAGA	-0.0528
ATGTCCCG	0.234
ATACCGTC	0.0985
AGCGGACC	0.257
GCGAAAAC	-0.0632
ATTTCCAA	0.0623
TATTGCGA	0.0517
CGAGTTAC	-0.0647
AAATCGGA	0.344
GCCGGGGA	0.392
CGCCGAGA	0.37
ATCTCCCC	0.0474
CTTGGTAC	-0.213
CGCGGAGC	0.274
TCCAAGGA	0.0272
AACGTCCC	-0.179
ACCCGGAA	0.346
AGGTCCGG	0.396
ACGATCGG	0.258

Sequence	PBM E-score
CCCGGCAA	0.401
CATCGGGA	0.223
ACCGGATC	0.296
ACGGACAT	0.421
TGGGATAA	-0.0448
CTCCGGCA	0.371
GCCCAGCA	-0.0648
CCGGACAC	0.351
CCGATTCC	0.405
CTCCGGTC	0.431
ATACCCCC	0.283
ACATCTCC	0.283
GTGGCCAC	0.203
AATTGGAC	0.0155
AGGCGGAA	0.0183
GTTCGGTA	0.249
CCGGGGCG	0.322
AAACACCT	-0.0632
GGTAGTTA	0.0824
CTCGGGTA	0.264
CATAGAAG	-0.0619
TATCCCGA	0.221
CGCCGTTA	0.291
ATCACCGG	0.382
CCGGATAC	0.323

Sequence	PBM E-score
CCCGGGAG	0.299
AAAAACTC	0.0741
TCCCCCGA	0.393
CGCCGGTA	0.345
CCCGGAGA	0.428
GTATCGAA	-0.152
GGGGCGCA	-0.255
GACCAACA	0.0331
CAACACCG	0.13
CCTATCAA	-0.119
CGGCAATA	0.408
TAGCACTA	-0.326
ATAACTCA	-0.0521
GTATCCGA	0.304
GTGTCCGA	0.339
GTTCCTGA	-0.242
CGGTATTA	0.412
CGGAGGAA	0.375
ACCGAGCG	0.384
CACCAATC	-0.0582
GTTTTAGA	0.00012
ATTGTCCC	0.0458
CGGAAATC	0.352
CTCGGAAC	0.31
GTGCTGCA	0.0816

Sequence	PBM E-score
GCCGACCC	0.139
CACATCGC	0.0343
CGACTGTA	-0.166
GCGGTATA	0.0943
CTAACCGA	0.176
ACGCCGCC	0.256
GCCCGGGC	0.434
ATCGGGCA	0.238
CTCGGAAA	0.346
AGCCGATC	0.245
AAAGAAGA	-0.0993
GCGAGAAA	0.116
GCCGGGCA	0.301
GTTCCCGA	0.257
CCGGTAAC	0.36
ATCTCGGA	0.385
CCGGGCTC	0.243
GAGGGCGA	0.0665
ACATCGGA	0.265
CACCGAAC	0.194
AGGTCCTG	-0.0186
GGACCCAA	0.124
AGCCGGTC	0.0184
AAGTCCTG	-0.0784
ATCTGCAA	-0.287

Sequence	PBM E-score
CATATCGC	0.179
GCTTCGGA	0.327
TCGGACGA	0.414
AACTTCTG	-0.205
AAGGCCGG	0.408
GCCGGTGA	0.274
CACCACCC	0.106
CGGAGAAA	0.413
TGGAATAA	-0.128
CCTATCAG	-0.147
AAAACCCC	0.187
AGGGATGG	0.00107
CATCCGGA	0.423
GCCGGTAC	0.293
CGGAACTC	0.309
CCGATATA	0.44
CCGAGCGC	0.384
ACGCCGGC	0.405
AAATCCGT	0.396
GATGCGAA	-0.0227
GGAAATAA	0.413
CCCACCGA	0.0319
